Data on 28 compounds can be found in PubChem BioAssay (EPA / NIEHS).

Activity calls are given as the source filed them. The calls were made as follows: active = hit-call score of the fitted dose curve at least 0.9, where 1 is the maximum; inactive = score below 0.9.

The experiment can be described thus: CCTE_Shafer_MEA_acute_network_burst_percentage: CCTE's Neural Acute Assay for Percentage of Network Bursts, Shafer Lab (AID 2284022).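 Also: curves fitted for loss so actives lower network burst percentage.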 As for the experimental part:
CCTE_Shafer_MEA_acute assay is conducted using Axion Biosystems 48 well microelectrode array (MEA) plates and Maestro recording system. Each well of the MEA plate contains a grid of 16 microelectrodes embedded in the culture surface. Electrically active cells, such as neurons, can be cultured over the electrodes, and electrical activity in these cells can be recorded extracellularly. The spontaneous firing of neurons is captured from each electrode on a microsecond timescale providing both temporally and spatially precise data. […] The CCTE_Shafer_MEA_acute assay uses primary cultures of rat cortical neurons. As these cultures mature over time, neural networks develop functional activity and form cohesive networks in which electrical activity can be highly coordinated. Baseline 40-minute recordings are made on days post-plating 13 or 15, followed by a secondary 40-minute recording after chemical exposure.CCTE_Shafer_MEA_acute_network_burst_percentage is a component of the CCTE_Shafer_MEA_acute assay. It measures the percent of spikes (action potential firings) in network bursts (temporally-clustered groups of spikes across multiple electrodes) as the number of spikes occuring in network bursts divided by the total number of spikes during a recording in a microelectrode array (MEA) using Axion Biosystems Maestro 768 channel amplifier with the AxIS adaptive spike detector. The recordings before and after chemical treatment are used to calculate a percent change in the network burst percentage in each well.Data from the assay component CCTE_Shafer_MEA_acute_network_burst_percentage was analyzed into 1 assay endpoint. This assay endpoint, CCTE_Shafer_MEA_acute_network_burst_percentage, was analyzed in the negative analysis fitting direction relative to DMSO as the negative control and baseline of activity. Using a type of functional reporter, gain or loss-of-signal activity can be used to understand electrical activity.
Spontaneous activity in the cortical cultures was recorded using an Axion Biosystems Maestro 768 channel amplifier and Axion Integrated Studios (AxIS) v1.8 (or later) software. The amplifier recorded from all channels simultaneously (gain = 1200 x; sampling rate = 12.5 kHz/channel): raw signals were filtered with a Butterworth band-pass filter (300-5000 Hz), which filters out slower local field potentials leaving only fast potentials, i.e., "spikes", arising from extracellular currents associated with action potentials (Pine 2006; Wheeler and Nam 2011). On-line spike detection of filtered signals was conducted with the AxIS adaptive spike detector, using a threshold of 8x the root mean squared (rms) noise on each channel. Any electrodes with rms noise levels greater than 5 uV were grounded (e.g., no data were recorded). Once grounded, an electrode was grounded for the duration of the experiment. All recordings were conducted at 37 C. Wells were deemed usable if on the day of the exposure >/= 10 electrodes were active (defined as >/= 5 spikes/min). On DIV 13 or 15, a minimum of three wells from one cortical culture preparation were treated with each compound (0.03-40 uM). Prior to recording baseline activity, each mwMEA plate was placed in the Maestro at 37 C and allowed to sit for 20 min while firing rates stabilized. Baseline activity (40 min) was recorded before the addition of each compound. An additional 40 min of spontaneous activity was recorded in the presence of each compound. Changes in network parameters relative to baseline were assessed following compound treatment.
Consider `CCCCC(CC)COP(=O)(OCC(CC)CCCC)OCC(CC)CCCC` (stereo not drawn), for which the compound was called inactive. In the case of `CCc1cc(C2=C(C(=O)O)N(c3ccccc3C(F)(F)F)S(=O)(=O)c3ccccc32)cc2c1OCO2`, the call was inactive. Consider `c1ccc2occc2c1`, for which the compound was called inactive. Take `O=C(N[C@@H](c1ccccc1)[C@@H]1CCCCN1)c1cccc(C(F)(F)F)c1Cl`: the AC50 was 9.12 µM (active). As to `Nc1nc(=S)c2[nH]cnc2[nH]1`, the outcome was inactive. On the same count and under the same terms, with `CCN(CC)CCOc1ccc(C(=C(Cl)c2ccccc2)c2ccccc2)cc1` the entry was “inactive”. For the compound `CC(C)COC(=O)CCCCC(=O)OCC(C)C`, the result was inactive.

For the compound `C/C=C/c1ccc(OC)cc1`, the compound was classed as inactive. As to `Cc1cc(Cc2ccc(N)c(C)c2)ccc1N`, the AC50 is 29.6 µM (active).

`O=C(O)CN(CC(=O)O)CC(=O)O`: the call was inactive. As for `CN(C)C(=O)NC1(c2ccccc2)CCN(CCC[C@]2(c3ccc(Cl)c(Cl)c3)CCCN(C(=O)c3ccccc3)C2)CC1`, the AC50 was 7.5 µM (active).

With `CN(C)CCCN1c2ccccc2Sc2ccc(Cl)cc21`, the compound was called inactive. `CC(N)=O`: the call was inactive. Same read-out and setting: with `CC1=C(C)S(=O)(=O)CCS1(=O)=O` the entry was “inactive”; with `Cc1ccc(-c2cc(C(F)(F)F)nn2-c2ccc(S(N)(=O)=O)cc2)cc1`, “inactive”.

Turning to `COC(=O)[C@H]1[C@H]2C[C@@H]3c4[nH]c5cc(OC)ccc5c4CCN3C[C@H]2C[C@@H](OC(=O)c2cc(OC)c(OC)c(OC)c2)[C@@H]1OC`, the call was inactive.

As to `NC(=Nc1ccccc1)Nc1ccccc1`, the outcome was inactive. Regarding `Cc1cc(SC2=C(O)C[C@@](CCc3ccc(N)cc3)(C(C)C)OC2=O)c(C(C)(C)C)cc1CO`, the compound was called inactive. For the compound `CN(C)C(=O)NC1(c2ccccc2)CCN(CC[C@@]2(c3ccc(F)c(F)c3)CN(C(=O)c3ccccc3)CCO2)CC1`, the AC50 is 5 µM (active).

As for `Cc1c(C)c2c(c(C)c1O)CCC(C)(COc1ccc(CC3SC(=O)NC3=O)cc1)O2` (stereo not drawn), the call was inactive.

Consider `CCCC(=O)O`, for which the compound was classed as inactive. Same read-out and setting: with `CC(C)NCC(O)c1ccc(O)c(O)c1` (stereo not drawn) the entry was “inactive”; with `CSc1ccc(Oc2ccc(S(N)(=O)=O)cc2CN(C)C)cc1C`, “inactive”. For the compound `O=C1OC(c2ccc(O)cc2)(c2ccc(O)cc2)c2ccccc21`, the AC50 was 31 µM (active). Turning to `OCC(CO)n1cnc(-c2ccc(F)cc2)c1-c1ccnc(Oc2ccccc2)n1`, the outcome was inactive. `Cc1ccc(C(C)(C)C)c(O)c1`: the compound was called inactive. Consider `COc1ccc(OC(F)(F)F)cc1CN[C@H]1CCCN[C@H]1c1ccccc1`, for which the AC50 was 3.09 µM (active). As for `Oc1ccc(O)cc1`, the call was inactive.
